Rows were chosen to be rich in hits. Some 6% of all compounds tested hit in one or more screens of this group.
DRD3 antagonist: antagonists of human D3 dopamine receptor; P35462; D3R cells, DiscoveRx beta-arrestin luminescence, antagonist mode; active compounds read low; max response, negative = inhibition, %; actives 2.5% (n = 360,000); in the data active = max response below about -50%; inconclusive = no clear call, values can overlap the other calls; also: % is scaled to controls: 0 for no effect and ±100 for the full control effect
Target sequence (P35462 whole entry, looked up): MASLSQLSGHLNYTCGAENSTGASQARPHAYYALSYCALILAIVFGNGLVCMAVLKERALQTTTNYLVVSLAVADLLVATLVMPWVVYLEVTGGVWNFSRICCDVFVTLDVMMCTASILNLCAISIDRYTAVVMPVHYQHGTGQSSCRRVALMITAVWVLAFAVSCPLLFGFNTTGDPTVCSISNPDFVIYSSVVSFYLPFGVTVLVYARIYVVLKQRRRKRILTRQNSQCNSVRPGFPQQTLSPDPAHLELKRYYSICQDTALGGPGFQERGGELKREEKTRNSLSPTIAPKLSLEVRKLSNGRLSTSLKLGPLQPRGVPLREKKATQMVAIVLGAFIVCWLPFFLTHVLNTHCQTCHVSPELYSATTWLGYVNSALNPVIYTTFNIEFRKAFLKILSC
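Cells plated overnight at 1500 cells/well, then exposed to library compounds with dopamine controls for 90 minutes at 37 degrees C. DiscoveRx reagent added for 30–60 minutes at room temperature; luminescence read, quantitative HTS format.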
D3 ag: agonists of human D3 dopamine receptor | P35462 | D3R DiscoveRx beta-arrestin cells, luminescence, 90 min | max activation, % | actives 0.58% (n = 410,000) | AID 652048; in the data active = max activation above about 30%; also: 0% is about no effect
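Agonist mode: compounds and dopamine controls were applied to plated cells for 90 min at 37 degrees C after an overnight attachment at 1500 cells/well. Luminescent read-out followed 30 - 60 minutes at room temperature with DiscoveRx detection reagent.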
Chronic BCR inh: chronic active BCR signaling inhibition. actives 0.05% (n = 340,000). AID 493014. ABC-DLBCL IkBa-CBG/CBR reporter, luminescence ratio, 4 h. Potency, µM (top dose mostly 46.1 µM), inactives show top-dose activity change, negative = inhibition, most hits filed as inhibitors; active = well fitted inhibition curve with a large enough effect in the signal ratio, with a control signal flat, not every such curve was filed as active; inconclusive = small, poorly fitted or top-dose-only effect, or effect the other way, or a change in a side signal; the % refers to the signal ratio;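 also: potency is read from the fitted curve at half-maximal effect; plate controls were basal doxycycline-induced cells for no effect and cells given 10 µM MG132 for full effect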
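TMD8 ABC-DLBCL cells carrying doxycycline-inducible green luciferase fused to IkappaBalpha plus unfused red luciferase were exposed to compounds (up to 46 uM) for 4 hrs at 37C. Activity came from the overlap-corrected green/red luminescence ratio.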
D1 antagonist: antagonists of human D1 dopamine receptor. P21728. HEK293 TREx D1 cells, calcium flux, dopamine EC80; active compounds read low. activity change, negative = inhibition, % at 10 µM. actives 3.2% (n = 360,000); in the data active = activity change below about -30%; also: % is scaled to controls: 0 for no effect and ±100 for the full control effect
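Inducible Hek293 Trex D1 cells (tetracycline, overnight, 30 C). Calcium dye 30–90 min RT. Antagonist mode: EC80 dopamine added after 180 s compound read.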
D1 agonist: agonists of human D1 dopamine receptor. activation, % at 2 µM. HEK293 T-REx D1 cells, calcium flux, agonist mode. actives 1% (n = 360,000). AID 504660. P21728; in the data active = activation above about 30%; also: 0% is about no effect
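Agonism was scored from calcium flux recorded over 180 s (1 read/s) after pintool compound addition, following a 10-cycle baseline. Cells were inducible force-coupled HEK293 TREx D1, plated overnight at 30 C and loaded with no-wash calcium dye.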
D1 potentiator: enhances dopamine response at the human D1 receptor. P21728. HEK293 TREx D1 cells, calcium flux, dopamine EC20 potentiation. potentiation, % at 10 µM. actives 0.036% (n = 360,000); in the data active = potentiation above about 30%; also: 0% is about no effect
* hit, by the source's call; ? = inconclusive; . = no result shown; ! = repeats disagree.

SMILES	DRD3 antagonist	D3 ag	Chronic BCR inh	D1 antagonist	D1 agonist	D1 potentiator
C=C1CC[C@H](O)CC1=C/C=C1\CCC[C@]2(C)[C@@H]([C@H](C)CC[C@@H](O)C(C)(C)O)CC[C@@H]12	.	6	.	.	.	.
CCCCNC(=O)C1CCN(c2nc3ccc(C)cc3[nH]2)CC1	.	3	.	-2	1	5
CC(C(=O)NCc1ccccc1)N1Cc2ccccc2C1=O (stereo unspecified)	.	7	.	10	-2	3
O=C1Nc2cc(C(=O)NCCCN3CCCC3)ccc2S/C1=C/c1cccc(Cl)c1	-59*	-2	.	.	.	.
Nc1nc(Cl)c(C=O)c(N2CCCCC2)n1	-6	4	?	9	2	-5
Cc1cccc(NC(=O)CSc2nc3c([nH]c4ccccc43)c(=O)n2C)c1C	.	9	.	-51*	2	1
O=C(CN1C(=O)COc2ccccc21)NCCN1CCOCC1	-11	2	-2%	-18	0	-9
COc1ccc(/C=C2\SC(=O)N(CCNC(=O)C3CCN(S(=O)(=O)c4cccs4)CC3)C2=O)cc1	8	12	3%	-35*	6	-6
Clc1ccc(CSc2nnc(-c3ccncc3)s2)cc1	-3	-2	8%	-23	2	3
CN(C)c1ccc(C(C(=O)NCC2CCCO2)N(C(=O)c2snc(C(N)=O)c2N)c2ccccc2)cc1 (stereo unspecified)	47	5	-1%	-15	3	-6
CCCCn1cnc2sc(-c3ccccc3)cc2c1=O	20	-2	8%	-12	4	0
CN1C(=O)/C(=C\c2ccc(N(C)C)cc2)OC1=S	6	5	9%	-66*	523*	-6
CC(=O)C1=C(O)CCCC1=NCc1nc2ccccc2[nH]1	-8	-3	-1%	-34*	7	-7
CCOC(=O)C1=CCN(S(=O)(=O)c2ccc(C)cc2)C1c1ccc(C(C)C)cc1 (stereo unspecified)	-22	-5	.	.	.	.
CCN(CCN(C)C)C(=O)C1CCN(S(=O)(=O)c2c(C)noc2/C=C/c2ccccc2F)CC1	-54*	-2	-29%	-37*	28	-7
Cc1ccc(Cl)cc1NC(=O)CSC(N)=O	-68*	-1	-2%	8	14	11
O=C(CCn1c(=O)[nH]c2ccsc2c1=O)N1CCc2ccccc2C1	5	0	5%	0	3	-2
Oc1c(Cl)cc(Cl)cc1Sc1cc(Cl)cc(Cl)c1O	.	10	?	-56*	28	-5
COc1ccc(OC)c(-c2cc(C(=O)Nc3sc4c(c3C#N)CCC(C)C4)c3ccccc3n2)c1 (stereo unspecified)	-11	8	-7%	-47*	3	-3
Cc1nn(-c2ccccc2)c2[nH]c(=O)c(CNCCN3CCOCC3)cc12	-66*	2	3%	6	2	-9
COc1cc(C(CC(=O)N2CCOCC2)c2c(OC)cc(OC)c3ccc(=O)oc23)cc(OC)c1OC (stereo unspecified)	16	13	?	1	2	6
Cn1cc(CNC(=O)c2cc(-c3ccccc3)nc3ccc(Br)cc23)cn1	53	5	2%	-34*	2	-1
O=C(Nc1ccc2c(c1)OCCO2)C(C1CC1)N1CCN(C/C=C/c2ccccc2)CC1 (stereo unspecified)	-59*	-5	.	.	.	.
COc1ccc(CNCCC(c2ccc(C)cc2)c2ccco2)cc1 (stereo unspecified)	.	-18	.	-7	92*	-2
Cc1cc(C)cc(Cn2cc(CN3CC(N4CCCCC4)CS3(=O)=O)nn2)c1 (stereo unspecified)	11	4	.	.	.	.
SMILES	DRD3 antagonist	D3 ag	Chronic BCR inh	D1 antagonist	D1 agonist	D1 potentiator
CCc1nn2c(=O)cc(COC(=O)c3ccc(NC(=O)CCc4ccccc4)cc3)nc2s1	.	9	.	7	0	0
COc1ccc(N=Cc2c(O)c3ccccc3n2C(C)=O)cc1	-11	-15	?	-22	119*	-10
C=CS(=O)(=O)O	.	-24	.	.	.	.
O=C(NC(=S)Nc1nc(-c2ccccc2)cs1)c1cccnc1	-12	7	16%	0	13	10
O=C1NC(=S)S/C1=C\c1ccc2ccccc2c1	33	-2	3%	-31*	3	-2
Cc1ccc(C(=O)CN2C(=O)c3ccccc3S2(=O)=O)cc1	0	16	-7%	-11	3	-9
O=C(Nc1ccccn1)NC1CCCCC1	-7	0	?	-1	0	3
O=C(c1cnn(-c2ccccc2)c1)c1ccc2ccccc2c1O	32	-2	?	-32*	5	10
CCOC(=O)c1ccccc1Nc1cc(C)nc2nc(-c3ccco3)nn12	.	9	.	-32*	74*	2
COCCn1c(N)c(C(=O)NS(=O)(=O)c2ccc(C)cc2)c(=O)[nH]c1=O	3	2	2%	-32*	7	1
Cc1ccc(NS(=O)(=O)c2cc(Br)cc3c2N(C(=O)C2CC2)CC3)cc1C	.	8	?	-23	4	-3
COc1ccc(-c2cc(C(F)(F)F)c(C#N)c(SCC(=O)Nc3cccc(C)c3)n2)cc1	.	9	.	11	10	5
CCOc1ccc(-n2c(=O)cc(N3CCN(c4ccc(F)cc4)CC3)[nH]c2=O)cc1	-114*	-2	-4%	-1	1	-1
COc1ccccc1Oc1cn[nH]c1-c1ccc(O)cc1O	-26	-3	-8%	-32*	2	-6
Cc1oc2ncn(C)c(=O)c2c1C(=O)N1CCN(c2ccccc2)CC1	.	5	.	14	0	-2
O=C(NC(=S)Nc1ccccc1N1CCCC1)c1ccccc1[N+](=O)[O-]	-6	-1	15%	-6	1	2
Cc1ccc(CN2C(=O)C(Cc3ccccc3)Nc3ncnc(N4CCN(c5ccccc5)CC4)c32)cc1 (stereo unspecified)	-140*	-65	0%	3	3	-1
COc1cccc(C(c2nnnn2C(C)(C)C)N2CCN(C/C=C/c3ccccc3)CC2)c1OC (stereo unspecified)	-102*	-21	.	.	.	.
Cc1ccc(Cc2c(-c3ccc(C#N)cc3)nc3c4ccccc4ccn23)cc1	0	-4	.	.	.	.
N#Cc1nc(COc2ccc(-c3ccccc3)cc2)oc1NCCCN1CCOCC1	18	-3	0%	-30	30	-10
COc1cc(C(=O)N2CCC(C(=O)Nc3cccc(C(C)=O)c3)CC2)cc(OC)c1OC	-53*	0	?	0	1	-10
Cc1ccnc(NC(=O)Nc2ccc(Br)cc2Cl)c1	-54*	-14	4%	3	1	3
COc1ccccc1CNc1ncc(-c2ccccc2)n1C	-18	-14	?	-49*	7	-3

Screening results (PubChem)
